Assay outcomes as filed in PubChem.
Only some compounds are listed: those with a hit (about 5.5% of all), similar ones and a draw of the others.
RORgamma inh – qHTS for inhibitors of ROR gamma transcriptional activity; Potency, µM (top dose mostly 53.6 µM), inactives show at the top dose activity change, negative = inhibition, usual class: inhibitors; hit rate 5.4% among 310,000; Drosophila S2 Gal4-RORgamma UAS-luciferase reporter, 20 h; Nuclear receptor ROR-gamma (Mus musculus), P51450; also: % is scaled to controls: 0 for no effect and ±100 for the full control effect; nearly all actives have a fitted effect of over 60% in size
Target sequence (P51450 whole entry, looked up, the tested form may be a part): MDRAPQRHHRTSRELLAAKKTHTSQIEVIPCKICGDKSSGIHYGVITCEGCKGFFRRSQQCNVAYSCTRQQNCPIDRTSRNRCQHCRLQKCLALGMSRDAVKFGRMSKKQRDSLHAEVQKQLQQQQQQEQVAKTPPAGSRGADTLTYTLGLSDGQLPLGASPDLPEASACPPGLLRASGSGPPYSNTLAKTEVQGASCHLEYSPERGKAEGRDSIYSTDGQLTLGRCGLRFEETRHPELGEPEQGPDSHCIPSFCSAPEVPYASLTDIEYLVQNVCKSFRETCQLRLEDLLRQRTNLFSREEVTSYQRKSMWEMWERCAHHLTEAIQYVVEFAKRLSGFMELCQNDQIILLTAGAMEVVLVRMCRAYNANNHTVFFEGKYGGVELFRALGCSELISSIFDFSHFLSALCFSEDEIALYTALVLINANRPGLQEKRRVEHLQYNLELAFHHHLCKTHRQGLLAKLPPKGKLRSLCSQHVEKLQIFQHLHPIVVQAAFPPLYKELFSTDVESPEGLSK
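Drosophila Schneider cells stably carrying a metallothionein-driven Gal4 DBD–ROR gamma fusion and a UAS-Photinus luciferase reporter were exposed to compound for 1 hr, then induced with copper sulfate (700 uM final) for 20 hr at ambient temperature before luminescence reading.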
uPA surface inh – qHTS for Inhibitors of Cell Surface uPA Generation. AID 540303, 2011. Potency, µM (series often up to 38.3 µM), for the others: at the highest dose activity change, negative = inhibition, usual class: inhibitors. hit rate 0.31% among 330,000. cell surface uPA generation assay, qHTS; active = well fitted inhibition curve with a large enough effect; inconclusive = small, poorly fitted or top-dose-only effect; inactive = no such curve, though single readings can be large or run the other way; tested in mouse RAW 264.7 cells; also: % is scaled to controls: 0 for no effect and ±100 for the full control effect; nearly all actives have a fitted effect of over 55% in size
Gal4-VP16 FLuc – VP16 counterscreen qHTS for inhibitors of ROR gamma transcriptional activity; Drosophila S2 Gal4-VP16 UAS-luciferase, luminescence, 20 h; Potency, µM (doses to about 53.6 µM), for inactives: top-dose activity, negative = inhibition, actives largely listed as inhibitors; hit rate 3.5% among 310,000;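 also: Gal4-VP16 expression switched on by copper sulfate through the metallothionein promoter; % is scaled to controls: 0 for no effect and ±100 for the full control effect; nearly all actives have a fitted effect of over 50% in size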
BCR signal inh – qHTS Assay to Find Inhibitors of Chronic Active B-Cell Receptor Signaling; Potency, µM (highest dose often 46.1 µM), for the others: top-dose activity change, negative = inhibition, usual class: inhibitors; ABC-DLBCL IkBa-CBG/CBR reporter, luminescence ratio, 4 h; AID 493014, 2011; hit rate 0.05% among 340,000; active = well fitted inhibition curve with a large enough effect in the signal ratio, with a control signal flat, not every such curve was filed as active; inconclusive = small, poorly fitted or top-dose-only effect, or effect the other way, or a change in a side signal; the % refers to the signal ratio;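 also: plate controls were basal doxycycline-induced cells for no effect and cells given 10 µM MG132 for full effect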
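Compounds up to 46 uM were incubated four hours with TMD8 cells whose green CBG68 luciferase is fused to IkappaBalpha; red CBR luminescence normalised the signal, and concentration-effect curves were fitted to fusion, red and ratio data.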
Mito fusion act – qHTS Assay for Small Molecule Inhibitors of Mitochondrial Division or Activators of Mitochondrial Fusion. S. cerevisiae fusion-defective mutant growth rescue, CellTiterGlo 48 h. Potency, µM (top dose mostly 46.1 µM), for the others: top-dose growth rescue (activation), most hits filed as activators. hit rate 0.23% among 320,000. AID 485298, 2010; also: % of control where 0% means no effect; nearly all actives have a fitted effect of over 45% in size
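S. cerevisiae fusion-defective temperature-sensitive mutants (e.g. fzo1-1, mgm1-5) grown 48 h at 37C in YPEG (ethanol/glycerol non-fermentable) medium with 23 nl compound per well; growth rescue read as CellTiterGlo luminescence.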
a7 integrin act – qHTS for Activators of Integrin-Mediated Alleviation for Muscular Dystrophy; alpha7betagal myoblasts, beta-gal FDG fluorescence, 48 h; Potency, µM (highest dose often 38.3 µM), without a hit: at the highest dose activation, hits mostly activators; hit rate 0.064% among 350,000; AID 624291, 2012;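 also: 100% = response of the positive control SU9516; nearly all actives have a fitted effect of over 60% in size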
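alpha7betagal+/- myoblasts (passage 13, 250/well) treated 48 h at 37C with compounds at 1:260 dilution of DMSO stock. Lysed, then beta-galactosidase activity read as FDG fluorescence (ex 480/em 540) after 30 min, with pre-read for autofluorescence.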
Active calls of the source: *; ? = inconclusive; · = not tested or not shown; [ ] = another dose, or the depositor's remark. Unless noted, calls follow the shape of the dose curve; as a rule, active = well fitted curve in the direction sought with a large enough effect; inconclusive = small, poorly fitted or top-dose-only effect, or another doubt; inactive = no such curve, though single readings can be large; an effect the other way counts as inactive or inconclusive. Potency is read from the fitted curve at half-maximal effect.

SMILES	RORgamma inh	uPA surface inh	Gal4-VP16 FLuc	BCR signal inh	Mito fusion act	a7 integrin act
Cc1nc(NC(=O)CSc2nc3cccnc3n2Cc2ccccc2)sc1C	13µM*	-6%	?	-1%	-3%	-25%
Cc1ccc(NC(=S)NCc2ccc3c(c2)OCO3)cc1C	13µM*	3%	?	1%	20%	-12%
COc1cc(-c2n[nH]c(=S)n2-c2cccc(C(F)(F)F)c2)cc(OC)c1OC	24%	0%	2%	?	7%	8%
O=C(Nc1ccc(S(=O)(=O)N2CCCCC2)cc1)c1ccncc1	-13%	-3%	2%	-1%	-1%	10%
Oc1ccc(-c2n[nH]c(=S)n2Cc2ccco2)cc1	-44%	·	-1%	14%	-2%	31%[7.66 µM]
CCc1cccc(C)c1NC(=S)NCc1ccc2c(c1)cc(C)n2C	5.6µM*	-17%	7.9µM*	1%	-7%	-16%
CC1=C(C(=O)OC2CCCCC2)C(c2cccnc2)n2nnnc2N1 (stereo unspecified)	24%	-11%	16µM*	-1%	?	-12%
COc1ccc(CCNS(=O)(=O)c2ccc(Cl)cc2)cc1OC	19%	1%	3%	?	-6%	36%
COc1ccc(/C=N/Nc2nc(Nc3ccccc3)nc(N3CCCCC3)n2)c(OC)c1	3.2µM*	1%	11µM*	1%	0%	2%
CC(C)C(=O)NC(=S)Nc1ccccn1	13µM*	-2%	?	-1%	-12%	14%
CC1S/C(=N/N=C2CCCCC2)NC1=O (stereo unspecified)	10µM*	2%	?	?	-4%	24%
Oc1ccccc1C=NCc1ccccc1	-18%	·	-12%	·	·	·
NNC(=O)c1[nH]c2ccc([N+](=O)[O-])cc2c1-c1ccccc1	-20%	?	-5%	?	-12%	-39%
CC1CCN(c2ncnc3c2nnn3C)CC1	·	·	·	0%	·	·
Cc1cccc(C)c1NC(=S)N(Cc1ccccc1)Cc1cccs1	7.1µM*	2%	-14%[10 µM]	1%	6%	-6%
CC(C)CSc1nc(N)nc2c1ncn2C1OC(CO)C(O)C1O (stereo unspecified)	·	2%	·	·	·	28%
COCCCNC(=S)NNC(=O)c1cc(C2CC2)nc2ccccc12	2.8µM*	3%	?	0%	-2%	-4%
CCOC(=O)N1CCN(C(=S)NC(=O)c2ccc(F)c(F)c2)CC1	0.63µM*	10%	1µM*	-13%	-4%	-29%
CCCn1c(C(C)Nc2nc(-c3cc(Cl)c(N)c(Cl)c3)cs2)nc2cc(Cl)c(N3CCCCC3)cc21 (stereo unspecified)	14µM*	3%	1%	?	-10%	3%
COCCNc1nc(-c2ccccc2CN(C)C)nc2ccccc12	-32%	·	-8%	·	·	·
CC(=O)OCCN1C(=O)c2c(C)nc3ccc(S(=O)(=O)N4CCOCC4)cc3c2C1=O	-5%	·	5%	·	·	·
Cc1ccc(N2C(=O)CC(Sc3ncccn3)C2=O)cc1C (stereo unspecified)	13µM*	-59%	?	2%	-21%	-18%
CCN(CC)c1ccc(/C=N/n2c(-c3ccccc3Br)n[nH]c2=S)cc1	1µM*	2%	-4%	-11%	-3%	-7%
Oc1ccc(NC(=S)N=Nc2c(O)[nH]c3ccccc23)cc1	?	-4%	-25%	?	5%	-15%
COc1ccccc1NC(=O)N(Cc1ccc2c(c1)OCO2)Cc1nc2ccccc2c(=O)[nH]1	?	-3%	-24%	1%	1%	-7%
Cn1nnc2cc(C(=O)Nc3ccc4ccccc4c3)ccc21	-5%	3%	2%	?	-2%	10%
CCOc1ccc(/C=N/NC(=O)c2nnn(-c3nonc3N)c2-c2cccs2)cc1	-33%	-11%	-6%	4%	-8%	1%
NCCCC[C@H]1CNC(=O)C(=O)N1CCc1cccc2ccccc12	-12%	3%	-1%	?	-3%	4%
